A selection: hits, their analogues and other compounds. The true share with any hit is near 6.9%.
CSC inhib = cancer stem cell inhibition; cancer stem cell-like cells viability, luminescence; inhibition, % at 7.5 µM; 300,000 compounds, 1.1% hits; in the data active means inhibition above about 75%; tested in HMLE shEcad cells
SKKanGAS inh = inhibitors of SKKanGAS S. pyogenes growth in kanamycin (SK-promoter or general growth effect); BacTiter-Glo, 6 h; inhibition, % at 7.5 µM; 300,000 compounds, 1.3% hits; AID 1662;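 active means mean replicate score, as percent of positive control median, at least 50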;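 further: strain carries kanamycin resistance gene driven by streptokinase promoter and grows in 40 µg/ml kanamycin; loss of luminescence reflects streptokinase promoter inhibition or plain growth inhibition; 0% = median of DMSO wells and 100% = positive control at its reference dose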
Beta cell apopt = beta cell apoptosis inhibition; AID 435005; INS-1E cytokine-induced death, ATP luminescence, 48 h; percent of positive-control rescue, neutral wells zero; 300,000 compounds, 0.8% hits; protection from apoptosis, % (no concentration beside the values);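 active means Every replicate reaches about 75%, or at least half do and their mean reaches it too, limit read from the data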;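 further: 0% = cytokine-treated negative control wells and 100% = positive control rescue; higher means more ATP so stronger rescue from cytokine killing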
MPTP inh = inhibitors of mitochondrial permeability transition pore | inhibition, % at 10 µM | isolated mouse mitochondria, Ca2+ swelling absorbance, 30 min | AID 602449 | 360,000 compounds, 1.4% hits;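 active means inhibition of 50% or more, scaled per plate between neutral and stimulator controls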;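 further: 0% = DMSO wells given calcium and 100% = 1 mM EGTA wells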
NR3A LBD binder = modulates the human NR3A ligand-binding domain | 340,000 compounds, 2.5% hits | NR3A LBD differential scanning fluorimetry, Tm shift; 0% = protein alone, 100% = glycine-bound protein | AID 1259313 | Tm shift relative to glycine control, % at 25 µM;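 active means melting temperature shift of at least 10% of the positive control shift, at one fixed dose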
Mdm2 MdmX PPI = human Mdm2/MdmX binding inhibition; O15151+Q00987; 330,000 compounds, 3% hits; inhibition, % at 8 µM; SaOS-2 split-luciferase Mdm2/MdmX complementation, luminescence;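 active means inhibition of at least 50% at 8 µM in the primary screen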
Target sequence (O15151 whole entry, looked up): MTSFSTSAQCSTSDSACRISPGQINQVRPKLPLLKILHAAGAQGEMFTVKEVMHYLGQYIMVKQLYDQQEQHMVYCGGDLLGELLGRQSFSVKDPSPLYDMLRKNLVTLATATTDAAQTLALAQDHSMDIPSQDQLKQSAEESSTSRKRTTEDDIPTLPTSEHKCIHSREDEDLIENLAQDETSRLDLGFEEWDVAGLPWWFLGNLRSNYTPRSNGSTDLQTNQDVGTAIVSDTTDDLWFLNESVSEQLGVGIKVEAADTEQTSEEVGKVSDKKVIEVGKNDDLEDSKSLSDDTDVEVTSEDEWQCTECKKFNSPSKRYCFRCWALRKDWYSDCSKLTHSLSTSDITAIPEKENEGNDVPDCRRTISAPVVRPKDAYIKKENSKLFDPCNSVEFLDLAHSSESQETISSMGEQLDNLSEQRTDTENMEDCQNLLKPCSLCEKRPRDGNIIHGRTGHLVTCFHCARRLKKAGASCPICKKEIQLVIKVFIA
Target sequence (Q00987 whole entry, looked up): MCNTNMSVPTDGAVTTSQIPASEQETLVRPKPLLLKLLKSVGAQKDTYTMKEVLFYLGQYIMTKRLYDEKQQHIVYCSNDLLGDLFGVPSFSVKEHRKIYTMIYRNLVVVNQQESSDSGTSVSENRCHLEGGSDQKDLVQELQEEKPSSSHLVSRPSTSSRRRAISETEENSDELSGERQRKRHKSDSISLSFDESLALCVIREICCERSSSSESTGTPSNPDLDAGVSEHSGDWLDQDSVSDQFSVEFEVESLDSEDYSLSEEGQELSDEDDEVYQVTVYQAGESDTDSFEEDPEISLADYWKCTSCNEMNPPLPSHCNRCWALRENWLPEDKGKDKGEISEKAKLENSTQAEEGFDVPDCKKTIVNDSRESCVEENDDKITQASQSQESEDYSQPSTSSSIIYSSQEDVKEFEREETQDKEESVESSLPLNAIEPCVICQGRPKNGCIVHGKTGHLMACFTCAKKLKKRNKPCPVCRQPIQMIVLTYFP
An asterisk follows results filed as active.

CC(NC(=O)Cn1cccc1)c1ccccc1 (configuration not stated) was read as CSC inhib 3, SKKanGAS inh -5, Beta cell apopt -5, MPTP inh -1, NR3A LBD binder -3 and Mdm2 MdmX PPI 2.
`CCNc1ccc(C(=O)OCC)cc1NC(=O)c1cccc(S(=O)(=O)N(C)c2ccccc2)c1` gave CSC inhib 16, SKKanGAS inh -2, Beta cell apopt -7, MPTP inh 4, NR3A LBD binder 1 and Mdm2 MdmX PPI 18.
COc1cc(/C=N/NC(=S)NC2CC3CCC2C3)ccc1O (configuration not stated) was read as CSC inhib 31, SKKanGAS inh -32, Beta cell apopt 14, MPTP inh 2, NR3A LBD binder -3 and Mdm2 MdmX PPI 41.
O=C(Nc1ncc(Cc2cccc(Cl)c2)s1)c1cccs1 was read as SKKanGAS inh 95*, Beta cell apopt -1, MPTP inh 0, NR3A LBD binder -3 and Mdm2 MdmX PPI -42.
For CC(=O)Nc1ccc(NC(=O)c2cc(-c3ccc(C)cc3O)n[nH]2)cc1 the results were CSC inhib -2, SKKanGAS inh 2, Beta cell apopt -10, MPTP inh 1, NR3A LBD binder 30* and Mdm2 MdmX PPI -1.
For CC(C)NC(=O)c1csc(COCCO)n1 the results were MPTP inh -1.
For Oc1ccc(C[C@H]2CNC(=S)N2CC2CCCN2C[C@H](Cc2ccccc2)N2C[C@H](Cc3ccc(O)cc3)N(CC3CCCCCC3)C2=S)cc1 (some centres not stated) the results were MPTP inh 0 and NR3A LBD binder 33*.
Screening COc1ccc(OCC(=O)O/N=C(\N)Cc2ccc(Cl)cc2)cc1 returned CSC inhib 31, SKKanGAS inh 5, Beta cell apopt -5, MPTP inh 1, NR3A LBD binder 15* and Mdm2 MdmX PPI -2.
For CCCCCc1n[nH]c2c1CCCC2 the results were CSC inhib 0, SKKanGAS inh 14, Beta cell apopt -11, MPTP inh 1, NR3A LBD binder -3 and Mdm2 MdmX PPI 15.
Screening COc1ccc(-n2cc(-c3ccc(OC(F)F)cc3)[n+]3c2CCCCC3)cc1 returned CSC inhib -9, SKKanGAS inh -9, Beta cell apopt 103*, MPTP inh 2, NR3A LBD binder 1 and Mdm2 MdmX PPI -32.
`O=C(NNC(=O)c1cccnc1SCc1cccc([N+](=O)[O-])c1)c1ccc(F)cc1` gave CSC inhib -11, SKKanGAS inh -4, Beta cell apopt inconclusive, MPTP inh 2, NR3A LBD binder -6 and Mdm2 MdmX PPI 14.
For COC(=O)[C@H](Cc1ccccc1)NC(=O)NCC1CCCO1 (some centres not stated) the results were CSC inhib -2, SKKanGAS inh -2, Beta cell apopt -6, MPTP inh -3, NR3A LBD binder 14* and Mdm2 MdmX PPI 17.
`Cn1c(O)c(/C=N/NC(=O)c2cc3ccccc3cc2O)c2ccccc21` gave SKKanGAS inh 104*, Beta cell apopt 69, MPTP inh 8, NR3A LBD binder 21* and Mdm2 MdmX PPI 24.
`CC(=O)Nc1ccc(Sc2ccc([N+](=O)[O-])o2)cc1` gave MPTP inh -2 and NR3A LBD binder 0.
Nc1ccc(N=Nc2ccccc2)c2ccccc12 was read as CSC inhib 81*, SKKanGAS inh 86*, Beta cell apopt 9, MPTP inh 1, NR3A LBD binder -12 and Mdm2 MdmX PPI 30.
CC1(C)CC2CC(C)(CN2C(=O)COC(=O)c2cccc(O)c2)C1 (configuration not stated) was read as CSC inhib 1, Beta cell apopt -1, MPTP inh -1, NR3A LBD binder -1 and Mdm2 MdmX PPI 1.
CCOC(=O)c1nnc(-c2ccccc2)nc1Oc1ccc(Cl)cc1 was read as SKKanGAS inh -3, Beta cell apopt -5, MPTP inh 2, NR3A LBD binder 11* and Mdm2 MdmX PPI 29.
`CC[C@]12c3[nH]c4ccc(Cl)cc4c3CCN1C(=O)[C@@H](CC(=O)NCCCn1ccnc1)C[C@@H]2C(=O)N1CCN(C(=O)C2CC2)CC1` gave MPTP inh 0, NR3A LBD binder 0 and Mdm2 MdmX PPI 3.
CC(=O)Nc1cc2c(c([N+](=O)[O-])c1C)C(C)(C)CC2(C)C was read as MPTP inh 1 and NR3A LBD binder -2.
Screening CCN(Cc1ccc2c(c1)OCCO2)C(=O)CN1C(=O)NC2(CCCCC2)C1=O returned Beta cell apopt -8, MPTP inh 0, NR3A LBD binder -1 and Mdm2 MdmX PPI -8.
For O=C1[C@H]2[C@@H](c3ccc(Cl)cc3)N3C(=O)N(c4cccc(F)c4)C(=O)[C@@]3(Cc3ccc(Cl)cc3)[C@H]2C(=O)N1C1CCCCC1 the results were CSC inhib 16, SKKanGAS inh 7, Beta cell apopt 21, MPTP inh 1, NR3A LBD binder 14* and Mdm2 MdmX PPI 29.
`CN(C)S(=O)(=O)c1cccc(N=C2NN=C(c3ccccc3)CS2)c1` gave CSC inhib 17, Beta cell apopt 91* and NR3A LBD binder -1.
O=C(CCN1C(=O)S/C(=C\C=C\c2ccccc2)C1=O)Nc1ccc(O)cc1 was read as CSC inhib -9, SKKanGAS inh 5, Beta cell apopt -5, MPTP inh 1, NR3A LBD binder 13* and Mdm2 MdmX PPI -63.
`Cc1cccc(C(=O)NNC(=S)NC(=O)c2cccs2)c1` gave CSC inhib -5, SKKanGAS inh 76*, MPTP inh 3, NR3A LBD binder -2 and Mdm2 MdmX PPI 20.
For O=C(CSc1nc2ccccc2[nH]1)Nc1nc(-c2ccc(Br)cc2)cs1 the results were CSC inhib 10, SKKanGAS inh 6, Beta cell apopt 10, MPTP inh 24, NR3A LBD binder 35* and Mdm2 MdmX PPI -4.
`Cn1cnc2cc(NCc3ccc(Cl)cc3)ccc21` gave CSC inhib -9, SKKanGAS inh 8, Beta cell apopt 0, MPTP inh 2, NR3A LBD binder -1 and Mdm2 MdmX PPI -58.
O=C(NCc1ccc(Cl)cc1Cl)Nc1nc([C@@H]2O[C@H](CO)[C@@H](O)[C@H](O)[C@H]2O)cs1 was read as MPTP inh -1.
`COc1cccc(-c2nc3nc(C)cc(C)n3c2NC2CCCC2)c1` gave MPTP inh 0.
For O=C(NC(=S)N1CCN(c2ccc(Cl)cc2[N+](=O)[O-])CC1)c1ccco1 the results were CSC inhib -3, SKKanGAS inh 3, Beta cell apopt 1, MPTP inh 0, NR3A LBD binder 0 and Mdm2 MdmX PPI -4.
